Bioassay records deposited in PubChem BioAssay by The Scripps Research Institute Molecular Screening Center.
Most compounds without a hit are left out; they make up all but 3.5% or so of the library.
FBW7 activator = activators of human E3 ligase FBW7 | 0.13% of 650,000 active | normalized activity (activation), % at 26.1 µM | Q969H0 | AlphaScreen FBW7–phospho-cyclin E peptide binding, activator screen | AID 1259310; in the data active means normalized activity above about 1.9%;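 further: purified mutant Fbw7 with reduced substrate affinity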
Target sequence (Q969H0 whole entry, looked up): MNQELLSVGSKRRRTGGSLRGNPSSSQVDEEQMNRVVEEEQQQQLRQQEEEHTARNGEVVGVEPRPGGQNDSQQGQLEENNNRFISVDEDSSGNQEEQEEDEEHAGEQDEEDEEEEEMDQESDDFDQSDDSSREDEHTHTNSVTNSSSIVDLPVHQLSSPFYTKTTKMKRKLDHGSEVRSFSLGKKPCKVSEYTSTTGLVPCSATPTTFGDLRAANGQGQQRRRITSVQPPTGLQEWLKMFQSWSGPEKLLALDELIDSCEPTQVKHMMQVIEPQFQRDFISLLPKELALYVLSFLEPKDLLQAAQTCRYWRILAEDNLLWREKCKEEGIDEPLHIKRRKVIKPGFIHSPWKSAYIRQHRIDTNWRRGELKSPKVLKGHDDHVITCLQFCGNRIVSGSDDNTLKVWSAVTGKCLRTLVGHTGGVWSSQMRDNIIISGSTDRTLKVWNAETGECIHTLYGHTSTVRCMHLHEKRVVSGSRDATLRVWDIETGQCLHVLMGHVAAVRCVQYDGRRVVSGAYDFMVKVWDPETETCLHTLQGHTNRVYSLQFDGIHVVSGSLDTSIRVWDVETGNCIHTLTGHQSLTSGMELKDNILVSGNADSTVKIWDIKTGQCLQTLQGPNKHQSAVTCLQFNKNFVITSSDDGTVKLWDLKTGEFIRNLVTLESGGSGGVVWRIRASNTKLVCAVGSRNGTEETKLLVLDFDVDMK
TEAD-YAP block = TEAD-YAP interaction inhibition | HEK-TIYL cells, TEAD-Gal4/YAP UAS-luciferase luminescence | inhibition, % at 9.12 µM | 1.4% of 640,000 active | AID 1259422; in the data active means inhibition above about 32%
MITF inh = inhibitors of human MITF; O75030; AlphaScreen MITF homodimerization, bead proximity signal; inhibition, % at 2.6 µM; 0.91% of 650,000 active; in the data active means inhibition above about 50%
GPR151 ag = activators of human GPR151 | Q8TDV0 | 1% of 650,000 active | PathHunter beta-arrestin GPR151 cells, luminescence | AID 1508602 | activation, % at 11.2 µM; in the data active means activation above about 4.9%
GPR151 conf act = confirmation of human GPR151 activators; activation, % at 11.2 µM; 6,700 tested, under 10 active; shares compounds with GPR151 ag; GPR151 PathHunter beta-arrestin cells, luminescence, 90 min; % of EA-reagent control over plate median; AID 1508609;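 active means mean percent activation across replicates above the confirmation screen cutoff of 4.91%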
GPR119 counter = activates human GPR119 in a GPR151 counter-screen; GPR119 PathHunter beta-arrestin cells, luminescence, 90 min; 0 = compound-well median, 100 = enzyme-acceptor control; shares compounds with GPR151 ag; AID 1508611; 0.3% of 6,700 active; activation, % at 11.2 µM;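 active means mean percent activation in the counterscreen above 29.09%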;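 further: counterscreen on off-target GPR119 to flag nonselective hits from the GPR151 activator screen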
Each line names hits and unclear results; the compound was inactive in the other large screens (follow-up assays come after a bar, where shown); ! = a repeat was not active.

Cc1[nH]c2c(Cl)ccc(Cl)c2c1CCN	GPR151 ag 6.8 | GPR151 conf act inactive | GPR119 counter inactive
CC(C(=O)N1CCC2(CC1)OCCO2)C1Sc2ccccc2NC1=O (stereo not drawn)	GPR151 ag 9.2 | GPR151 conf act inactive | GPR119 counter inactive
CN1CCN(Cc2ccccc2Br)CC1	GPR151 ag 5.1 | GPR151 conf act inactive | GPR119 counter inactive
CN1CCN(Cc2ccc(Cl)cc2)CC1	none
NC(=O)OCCCc1ccccc1	none
CCOc1ccccc1N1CCN(Cc2ccccc2OC)CC1	none
CCOC(=O)c1c(CN2CCCCC2)n(Cc2ccccc2)c2cc(Br)c(O)cc12	GPR151 ag 5.0 | GPR151 conf act inactive | GPR119 counter inactive
C=CCc1cc(OC)c2c(c1OC)OCO2	GPR151 ag 11 | GPR151 conf act inactive | GPR119 counter inactive
COc1cc(N2CCOCC2)ccc1C=C1C(=O)NC(=O)NC1=O	GPR151 ag 8.0 | GPR151 conf act inactive | GPR119 counter inactive
CCN1CCN(Cc2ccc(OC)cc2)CC1	none
O=C(Nc1ccc(S(=O)(=O)N2CC3CC(C2)c2cccc(=O)n2C3)cc1)C1CC1 (stereo not drawn)	none
O=C1C=C2C=C[C@H]3C[C@]2(O1)[C@@H]1CCCCN13	GPR151 ag 9.6! | GPR151 conf act inactive | GPR119 counter inactive
Cc1ccccc1C1CC(c2cccnc2)Nc2nnnn21 (stereo not drawn)	none
CCOc1ccc(C2SCC(=O)Nc3c2c(=O)[nH]n3C(CC)CC)cc1 (stereo not drawn)	GPR151 ag 7.1 | GPR151 conf act inactive | GPR119 counter inactive
CC(C)c1ccccc1NC(=O)C(Cl)(Cl)Cl	none
COc1ccc(OC)c(CN2CCN(Cc3ccccc3)CC2)c1	none
CCN(CC)C1CCN(C(=O)c2cn(CCCc3ccccc3)cc(C(=O)NC)c2=O)C1 (stereo not drawn)	none
CCOC(=O)C1=C(C)OC(N)=C(C#N)C12C(=O)N1c3c(cc(CC)cc32)C(C)CC1(C)C (stereo not drawn)	GPR151 ag 9.0 | GPR151 conf act inactive | GPR119 counter inactive
CN1C2CCC1CC(OC(=O)C(c1ccccc1)c1ccccc1)C2 (stereo not drawn)	GPR151 ag 5.1 | GPR151 conf act inactive | GPR119 counter inactive
O=C(CCC/C=C\C[C@@H]1[C@@H](/C=C/[C@@H](O)COc2cccc(C(F)(F)F)c2)[C@H](O)C[C@@H]1O)NC(CO)CO	none (no result: FBW7 activator, TEAD-YAP block)
COc1cc(C=C(C#N)C#N)cc(O)c1O	none
COC(=O)CN1C(=O)C2(C(C#N)=C(N)OC(C)=C2C(=O)OC(C)C)c2ccccc21 (stereo not drawn)	none
CSc1ccc(/C=C/c2nc3ccccc3c(=O)n2-c2ccc(Cl)cc2C)cc1	none
CCOc1ccc(Br)cc1C=C(C#N)C#N	none
COc1ccc(CN2CCN(Cc3ccc(OC)cc3)CC2)cc1	none
CC(=O)c1ccc(N2CCN(Cc3ccc(F)c(F)c3)CC2)cc1	none
COC(=O)COc1ccc(C=C2C(=O)NC(=O)NC2=O)cc1	GPR151 ag 5.2 | GPR151 conf act inactive | GPR119 counter inactive
COc1ccc2[nH]c3c(c2c1)CCN=C3C	GPR151 ag 5.6 (no result: TEAD-YAP block) | GPR151 conf act inactive | GPR119 counter inactive
C=CCN1C(=O)NC(=O)/C(=C/c2ccc(O)c(O)c2)C1=O	none
Cc1cc(C)nc(SCc2nc3ccccc3c(=O)n2-c2ccccc2)n1	none
O=C(c1ccoc1)N1CCC2(CC1)OCc1ccccc1O2	none
CCCNC(=O)c1ccc(N2CC3CC(C2)c2cccc(=O)n2C3)c([N+](=O)[O-])c1 (stereo not drawn)	none
C=CCN1C[C@H](C)N([C@H](c2ccc(C(=O)N(CC)CC)cc2)c2cccc(OC)c2)C[C@H]1C	GPR151 ag 5.2 (no result: TEAD-YAP block) | GPR151 conf act inactive | GPR119 counter inactive
CCOc1ccc(CN2CCN(c3ccccc3)CC2)cc1	none
CCC(C)N1CCN(Cc2cccc(C)c2)CC1 (stereo not drawn)	none
CCCCC/C=C\C/C=C\C/C=C\C/C=C\CCCC(=O)NCCO	GPR151 ag 7.1 (no result: FBW7 activator, TEAD-YAP block) | GPR151 conf act inactive | GPR119 counter inactive
CCCCOC(=O)c1ccccc1C(=O)OCCCC	GPR151 ag 5.9! | GPR151 conf act inactive | GPR119 counter inactive
CCn1c(/C=C/C=C2\N(C)c3ccccc3C2(C)C)[n+](Cc2ccccc2)c2ccccc21	TEAD-YAP block 92, GPR151 ag 8.7 | GPR151 conf act inactive | GPR119 counter inactive
